Reference: PubChem BioAssay (NCI)
Compounds without any hit were thinned out: in the full panel of roughly 83,000, 20% have a hit.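 Note: values are percent growth. 100 is the growth of untreated cells, values between 100 and 0 indicate rising inhibition; between -100 and 0 indicates cell death.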 The source made the active and inactive calls. Rule for the calls: active = growth percent below 10; inactive = the rest.

Key:
Assay in all cases: NCI-60 one-dose screen, 48 h (100 = growth as untreated, 0 = no growth, -100 = all killed)
[1] = tested on: NCI-H23 lung; details: 10 µM unless noted
[2] = tested on: NCI-H226 lung; details: 10 µM unless noted
[3] = tested on: NCI-H322M lung; details: 10 µM unless noted
[4] = tested on: NCI-H460 lung; details: 10 µM unless noted
[5] = tested on: HOP-92 NSCLC; details: 10 µM
[6] = tested on: NCI-H522 lung; details: 10 µM
[7] = tested on: A549/ATCC NSCLC; details: 10 µM unless noted
[8] = tested on: 786-0 renal; details: 10 µM unless noted
[9] = tested on: COLO 205 colon; details: 10 µM unless noted
[10] = tested on: DU-145 prostate; details: 10 µM unless noted
[11] = tested on: K-562 leukemia; details: 10 µM unless noted
[12] = tested on: MALME-3M melanoma; details: 10 µM unless noted
[13] = tested on: MDA-MB-231 breast; details: 10 µM unless noted
[14] = tested on: RXF 393 renal; details: 10 µM unless noted
[15] = tested on: SF-268 CNS; details: 10 µM unless noted
[16] = tested on: SF-295 CNS; details: 10 µM unless noted
[17] = tested on: SF-539 CNS; details: 10 µM unless noted
[18] = tested on: UACC-257 melanoma; details: 10 µM unless noted
[19] = tested on: M14 melanoma; details: 10 µM unless noted

Measured: growth

Oc1ccccc1/C=N/N=C/c1c(O)ccc2ccccc12
inactive: [1] 82% | [2] 90.8% | [3] 107% | [4] 88% | [5] 66.9% | [6] 84% | [7] 95.6% | [8] 107% | [9] 104% | [10] 96.9% | [11] 78.5% | [12] 91.3% | [13] 69.9% | [14] 109% | [15] 92.5% | [16] 98.1% | [17] 96.9% | [18] 98.2% | [19] 80%

COc1cc(-c2c3c(cn2CCN2CCCCC2)-c2oncc2CC3)cc(OC)c1OC
inactive: [1] 98.6% | [2] 90.2% | [3] 110% | [4] 101% | [5] 81.8% | [6] 90.9% | [7] 101% | [8] 105% | [9] 103% | [10] 109% | [11] 108% | [12] 110% | [13] 109% | [14] 100% | [15] 94.7% | [16] 97.6% | [17] 94% | [18] 109% | [19] 105%

CCCC(=O)NNc1[nH]c(-c2cc(OC)c(OC)c(OC)c2)cc1C(=O)OCC
inactive: [1] 107% | [2] 103% | [3] 145% | [4] 123% | [5] 84.8% | [6] 105% | [7] 115% | [8] 92.5% | [9] 34.3% | [10] 94.5% | [11] 37.9% | [13] 107% | [14] 105% | [15] 120% | [16] 95.3% | [17] 91.6% | [18] 106%

CC(=O)Nc1nc(C)c(C(=O)N/N=C/c2cccs2)s1
inactive: [1] 103% | [2] 86.9% | [3] 111% | [4] 102% | [5] 42.6% | [6] 94.8% | [7] 101% | [8] 94.3% | [9] 101% | [10] 115% | [11] 108% | [12] 117% | [13] 89.3% | [14] 113% | [15] 97% | [16] 96.2% | [17] 99.3% | [18] 109% | [19] 95.7%

O=C1C(=O)c2ccccc2C(O)=C1CCCc1ccc(Oc2ccccc2)cc1
inactive: [1] 75% | [2] 46.5% | [3] 62.2% | [4] 32.7% | [5] 54.5% | [6] 57.9% | [7] 82.2% | [8] 37.5% | [9] 111% | [10] 85.4% | [11] 34% | [12] 54.7% | [13] 89.1% | [14] 92.9% | [15] 47.2% | [16] 92.9% | [17] 68.6% | [18] 51.5% | [19] 41.3%

O=C(/C=C1\C(=O)N(Cc2ccccc2)c2ccccc21)c1ccc(OCCN2CCCCC2)cc1
inactive: [1] 58.9% | [2] 84.6% | [3] 92.6% | [4] 87.7% | [5] 10.7% | [7] 83% | [10] 47.5% | [13] 45.9% | [15] 73.9% | [16] 85.6% | [17] 51.9% | [18] 76.8% | [19] 37.9%
active: [6] -44.5% | [8] -74.3% | [9] -34% | [11] 2.2% | [14] 0.729%

CCOC(=O)C1CCCN1C(=O)C1(NC(C)=O)CCCC1 (centres undefined)
inactive: [1] 100% | [2] 104% | [3] 91.3% | [4] 98.2% | [5] 84.7% | [6] 107% | [7] 101% | [8] 102% | [9] 105% | [10] 103% | [11] 110% | [12] 96.7% | [13] 121% | [14] 110% | [16] 104% | [17] 95.8% | [18] 102% | [19] 95.2%

CCN(CC)CCCC(C)Nc1c(C)cnc2cc(Cl)c(C)cc12 (centres undefined)
active: [11] 3.57% | [19] 7.11%
inactive: [1] 91.9% | [2] 96.2% | [3] 87.6% | [4] 90.2% | [5] 70.4% | [6] 82.3% | [7] 103% | [8] 64.7% | [9] 72.2% | [10] 91.7% | [12] 110% | [13] 73.5% | [14] 69.3% | [15] 87.6% | [16] 84.8% | [17] 72.3% | [18] 112%

COC(=O)c1ccc2[nH]c(O)c(C(=Nc3ccc(N(C)C(=O)CN4CCN(C)CC4)cc3)c3cccc(OC)c3)c2c1
inactive: [2] 32.4% | [3] 21.8% | [5] 48.3% | [6] 12.1% | [8] 10.4% | [13] 13.1% | [16] 29.9% | [18] 31.8%
active: [1] 7.62% | [4] 7.31% | [7] 9.85% | [9] -55.8% | [10] 8.57% | [11] 3.85% | [12] -16.3% | [14] -55.7% | [15] 6.71% | [17] -11.2% | [19] 8.85%

CC(C)OC(=O)c1ccc2n1CCCc1cnc(Nc3ccccc3)nc1-2
inactive: [1] 67% | [2] 84.4% | [3] 116% | [4] 86.6% | [5] 75.6% | [6] 63.3% | [7] 74.4% | [8] 83.3% | [9] 86% | [10] 87.2% | [11] 43.6% | [12] 55.4% | [13] 78% | [14] 91.2% | [15] 94.4% | [16] 76.1% | [17] 86.1% | [18] 82.8% | [19] 89.6%

COC(=O)c1ccc(C(=Nc2ccc(N(C)C(=O)CN3CCN(C)CC3)cc2)c2c(O)[nH]c3ccc(C(=O)OC)cc23)cc1
inactive: [1] 35.4% | [2] 33% | [3] 47.3% | [4] 43.7% | [5] 51.1% | [6] 19% | [7] 35.6% | [8] 36.4% | [9] 21.8% | [10] 38.2% | [13] 49.2% | [14] 17.7% | [15] 32.8% | [16] 44.4% | [17] 23.3% | [18] 67.7% | [19] 28.7%
active: [11] 7.19% | [12] -14.7%

CCC(C)C1NC(=O)C(CCCCN)NC(=O)C(CCCCN)NC(=O)C(CC(C)C)NC(=O)C(CCCCN)NC(=O)C(C(C)CC)NC(=O)C(C(C)C)NC(=O)C(C(C)CC)NC(=O)C(CCCCN)NC(=O)C(CCCCN)NC(=O)C(C)NC(=O)C(CCCCN)NC(=O)C(CC(C)C)NC1=O (centres undefined)
active: [5] -9.52% | [6] 9.29% | [9] -59.4% | [11] 9.18% | [12] 9.48% | [13] -0.123% | [18] 7.94%
inactive: [1] 16.6% | [2] 46.8% | [3] 82% | [4] 14.8% | [7] 20.2% | [8] 20.8% | [10] 25.5% | [14] 45.2% | [15] 19.5% | [16] 27.4% | [17] 67.5% | [19] 22.2%

CC(=N\N=C(N)N)/C(=N/N=C(N)N)c1ccccc1
inactive: [1] 43.1% | [2] 91.4% | [3] 76.4% | [4] 93.3% | [5] 95.2% | [6] 94.4% | [7] 86.2% | [8] 101% | [10] 51.7% | [11] 91.3% | [12] 99.2% | [13] 116% | [14] 104% | [16] 99.1% | [17] 74.6% | [18] 93.2% | [19] 88.6%
active: [9] 6.49%

CC(=O)Nc1nc(C)c(C(=O)NNC(=O)Nc2ccccc2)s1
inactive: [1] 102% | [3] 120% | [4] 108% | [5] 60.6% | [6] 64.5% | [7] 99.1% | [8] 110% | [9] 105% | [10] 101% | [11] 114% | [12] 126% | [13] 89.6% | [14] 121% | [15] 99.8% | [16] 116% | [17] 99.4% | [18] 116% | [19] 107%
active: [2] 7.19%

COC(=O)c1ccc2[nH]c(O)c(C(=Nc3ccc(N(C)C(=O)CN4CCN(C)CC4)cc3)c3ccc4c(c3)OCO4)c2c1
active: [1] 5.66% | [4] 8.35% | [6] 2.17% | [7] 5.98% | [9] -54.4% | [10] 7.84% | [11] 4.82% | [12] -5.19% | [14] -56.9% | [17] -19%
inactive: [2] 23.3% | [3] 21% | [5] 36.9% | [8] 14.4% | [13] 12.5% | [15] 11.5% | [16] 27.5% | [18] 31.5% | [19] 10.5%

CCOC(=O)NC1=NCC(C)(C)S1
inactive: [1] 102% | [2] 97.2% | [3] 101% | [4] 101% | [5] 111% | [6] 87.3% | [7] 100% | [8] 104% | [9] 117% | [10] 107% | [11] 88.4% | [12] 103% | [13] 101% | [14] 111% | [15] 97.8% | [16] 98.7% | [17] 110% | [18] 103% | [19] 103%
